Measured values from the supplement of paper PMC6555819.

Tested on: VDR:RXRa (NR concentration 270 nM, RXRa partner concentration 90 nM)
Experiment: PBM binding z-score (relative to random genomic background probes); higher = stronger binding; sequences stand for … in GC…GCGATTGACAGCGTAGAATGAAGG
Experimental: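 Protein-binding microarray (Agilent 4x180K custom design, double-stranded 60-nt probes: 5' GC cap, 34-nt variable region, 24-nt constant primer region; full probe sequence given). Purified or IVT nuclear receptor:RXRα heterodimers (3:1 NR:RXRα, mostly 270:90 nM) or homodimers were incubated for 1 h in PBS with 2% milk and no ligand, then detected with Alexa488 antibodies. Fluorescence from o1-orientation probes (~5 replicates averaged) was converted to z-scores against 500 random hg19 background probes. Variable regions are seed direct-repeat (DR0–DR5) sites, all their single-nucleotide variants and half-site ablations.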

Sequence | PBM binding z-score
CCTACTGGGCCGTTCAGAGGTCATTGATCATATG | 3.58
ACTTACGGCTCAACGAGGTTATAGCACGCGTATA | 1.53
AGCGAAAGGTCGAGGTGAGTATAGAGAAAGGGAA | 2.71
CCTTACGGGTCACGTGGTTATAGCACGACGAGCG | 3.94
CGTCTAAGGTCATAGGAGGTCAGTGAAGACAGAT | 6.86
CCGAATAGGTTACGAGGGGGCATTCAGTGCGAAT | 5.89
TAGCCTAGGTCATGCGGCCCAGTATAGTGTCGGC | 1.77
CCGAGTTGGTCAAGGTCACACACGCTATAGGTAC | 4.7
TAGCCTAGGTCACATCGGGCCAGTATACGCTATA | 2.43
CCTTAGGGGTCAAGGTTATAGCACGGGTGGTACG | 6.11
CGTCAAAGGTCAATGCTAGGTCAGTGAAAGCATT | 6.01
TATAAAGGGTCAAAGGCCAGAGTACGAATGTCGA | 4.86
TAGCCTAGGGCATTCAGGGGCCAGTATAGAAAGC | -0.213
CCTACTGGGCCACGAAAGGCCATTGATTCAGTGA | -0.147
ATATGTAGGTTATCGGGTCATACAGTTTGCGCAT | 5.13
CGTCCAAGGTCAAGGTCAATGAAAGAGACTCGAA | 5.07
TGTCAAAGTTCAAAGGTTACGTAAGTATCCACAC | 6.4
ATCGAAAGGTCAAAGGTGAGTATACCCACCCGAA | 6.2
CCTACTGGGCCAAAGAGGTCATTGATGCCGATAA | 5.68
TCTGCTAGGTCATCGATGGTCAGCTAATCTGCTA | 2.16

Sequence | PBM binding z-score
CAGCATAGGTCAGGGCCAGTATAGGAGGAACGTT | 1.4
ATATGTAGGTTAGCTGAGGTCATTCAGACTAGGC | 6.12
CGAACTACGTCATCCAGGACAGTGAATACATTGA | 0.17
AGAATGAGGTTAAGTTCAGGGAAACAGAATACAT | 3.33
TCTATTAGTTGATTAGGGCAACCGAAACAGCGGA | 0.711
CCTAGCAGGCCAATCTAGGTCACTCAAGGCTTGA | 0.635
CCTACTGGGCCACTAAAGGTCATTGATTCAGTGA | 4.05
TGTCAAAGGTCAAAGGTAACGTAAGTATCCACAC | 6.2
CGAACTAGGTCGTCCAGGACAGTGAATACATTGA | 1.65
AGTCAAAGTTCATCTAGGTAACATAAGATATGCT | 5.33
CGTCAAAGTCCAAGGTAACGTAACAGAAAGCAGC | -0.137
CGTTCAAGGTCAAAGGTCAGTGAAGAGATGACGG | 6.9
TCTTGTAGATCAACAGGAGGTTAATAAAGATCGA | 0.648
ATCGAAAGGTCATGAGGTGAGTATACAGAAAGGC | 5.78
AATACAGGGTAACTAGGCCAGAGTAGGTACGAAT | 0.199
TAGCCTAGGTCGTTCAGGGGCCAGTATAGAAAGC | 0.798
TGTATGAGGTTAAAGATCAGGGAACGTGGCGTCG | 2.15
CCTGCGAGGTCATGGTCAGCTAATCTACAGTATG | 5.17
GGAACGAGGGCAAAGTTCATAGCATCTGTCGACG | 5.05
TAGCCTAAGTCATGCGGGCCAGTATAGTGTCGGC | -0.392
